Screening data: PubChem, National Center for Advancing Translational Sciences (NCATS)
An excerpt weighted towards active compounds, which were near 12% of everything screened.
Pf growth 48h: Primary qHTS for delayed death inhibitors of the malarial parasite plastid, 48 hour incubation. P. falciparum luciferase growth in erythrocytes, 48 h. Potency, µM (top dose mostly 28.7 µM), for inactives: at the highest dose activity change, negative = inhibition, actives largely listed as inhibitors. 310,000 compounds, 5.9% hits. AID 504832, 2011; further: on the % scale 0 is the no-effect control and ±100 the full control effect
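Growth was read as firefly luciferase luminescence after a 48 h, 37 C, 5% CO2 exposure of compounds to reporter-bearing P. falciparum cultures (0.1% parasitemia, 2% hematocrit final) in Albumax-supplemented RPMI 1640.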
AMA1 RON2 block: qHTS for Inhibitors of AMA1-RON; Towards Development of Antimalarial Drug Lead: Primary Screen. 360,000 compounds, 0.2% hits. AlphaScreen AMA1-biotinylated RON2 peptide binding. Plasmodium falciparum AMA1 (3D7) - RON2 peptide interaction. Potency, µM (highest dose often 58.2 µM), for the others: at the top dose activity change, negative = inhibition, actives largely listed as inhibitors;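 further: 0% = vehicle wells and -100% = peptide control; nearly all actives have a fitted effect of over 45% in size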
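AMA1 (3D7) with his tag at 25 nM final met compounds first, then biotinylated RON2 peptide at 25 nM; detection used donor plus acceptor beads, 10 µg/mL apiece, read by AlphaScreen after 30 min at room temperature.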
HCV inhibitor: qHTS Assay for Inhibitors of Hepatitis C Virus (HCV). Potency, µM (highest dose often 41.8 µM), inactives show at the highest dose activity change, negative = inhibition, hits mostly inhibitors. 340,000 compounds, 3.4% hits. Huh7.5.1 HCVcc-Cre infection, luciferase reporter, 44 h. AID 651820, 2012; further: on the % scale 0 is the no-effect control and ±100 the full control effect
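A cell-based infection assay in which seeded cells (1,000 per well) receive test compound after 4 h, are inoculated with HCVcc-Cre at approximately 0.5 moi, and are incubated 44 h before luminescence detection.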
SARS PLP yeast: qHTS of Yeast-based Assay for SARS-CoV PLP; S. cerevisiae expressing SARS-CoV PLpro, growth rescue; Potency, µM (series often up to 32.9 µM), without a hit: top-dose activity, positive = growth rescue, hits mostly activators; 330,000 compounds, 0.19% hits; AID 485353, 2010; calls by dose curve; further: 0% is about no effect; nearly all actives have a fitted effect of over 55% in size
Pf growth 96h: Primary qHTS for delayed death inhibitors of the malarial parasite plastid, 96 hour incubation | P. falciparum luciferase reporter growth, 96 h | Potency, µM (series often up to 28.7 µM), inactives show at the highest dose activity change, negative = inhibition, hits mostly inhibitors | 320,000 compounds, 6.9% hits | AID 504834, 2011; further: on the % scale 0 is the no-effect control and ±100 the full control effect
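Readout is luminescence from an integrated firefly luciferase in P. falciparum. Red cells, 2% hematocrit and 0.05% parasitemia final, were cultured with compound through two parasite generations (96 hours) at 37 C, 5% CO2.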
NS1 inh: qHTS Assay for Inhibitors of Influenza NS1 Protein Function; Potency, µM (titrated, usually from 46.1 µM), without a hit: at the highest dose activity, positive = more growth; 270,000 compounds, 0.4% hits; calls by dose curve; further: actives are rising curves; nearly all actives have a fitted effect of over 50% in size
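Recovery from NS1-induced slow growth read by OD600 in budding yeast switched to galactose assay medium (pH 6.0, -URA) at 1:100 dilution. Compound 23 nl per well; the matching strain lacking NS1 serves as control.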
An asterisk follows results filed as active; u = inconclusive; x = no result shown; [ ] = dose if it differs, or a comment. Unless noted, the call rests on the fitted dose curve; in most records, active means well fitted curve in the direction sought with a large enough effect; inconclusive means small, poorly fitted or top-dose-only effect, or another doubt; inactive means no such curve, though single readings can be large; an effect the other way counts as inactive or inconclusive. Potency means the concentration at half of the fitted maximal effect.

SMILES	Pf growth 48h	AMA1 RON2 block	HCV inhibitor	SARS PLP yeast	Pf growth 96h	NS1 inh
COC(=O)C1CN(C(=O)C(C)Oc2ccccc2Cl)c2ccccc2O1 (stereo unspecified)	u	-7%	13%	-1%	18%	-5%
O=[N+]([O-])c1ccc2cn(-c3ccccc3)nc2c1	253%	-16%	u	-16%	323%	1%
O=C(NCc1ccc2c(c1)OCO2)c1cccc2c1C(=O)N(C1CCCCC1)C2	12%	-2%	8%	0%	44%	-4%
NC(=S)N/N=C/c1ccc(-c2cc(Cl)ccc2Cl)o1	x	52%	u	-23%	4.7µM*	-66%
Cn1c(Oc2ccc(Cl)cc2)c(C=O)c2ccccc21	u	37%	u	-2%	9.3µM*	-64%
Cc1cc(NC(=O)C(C)SCC(=O)Nc2ccccc2N2CCCC2)no1 (stereo unspecified)	u	11%	-5%	0%	-29%	x
O=C(Nc1ccc([N+](=O)[O-])cc1)c1ccc(S(=O)(=O)N2CCCC2)cc1	u	0%	-8%	2%	12µM*	4%
COc1ccc(NS(=O)(=O)c2cccc(NC(=O)c3ccc(S(=O)(=O)N4CCCCCC4)cc3)c2)cc1	u	-1%	u	-13%	13µM*	9%
Cc1onc(-c2ccccc2)c1C(=O)N/N=C/c1cc(Br)c(Br)o1	u	-21%	-16%	-28%	13µM*	8%
COc1ccc(CCN2C(=O)CC(NNc3ccc([N+](=O)[O-])cc3)C2=O)cc1OC (stereo unspecified)	u	0%	-9%	-1%	0%	-1%
COc1cc2c(c(O)c1OC)-c1c(cc(OC)c(OC)c1OC)C[C@@H](C)[C@@H](C)C2	13µM*	-8%	-17%	-5%	u	-37%
O=C1CN(Cc2ccccc2)C(=NCc2ccco2)S1	1.9µM*	-7%	7%	-2%	-4%	13%
Cc1ccc(N=Nc2ccc3ccccc3c2O)cc1	94%	2.8µM*	-1%	3%	122%	30%
CC(=O)c1cccc(S(=O)(=O)N(Cc2cc3cc4c(cc3[nH]c2=O)OCCO4)CC2CCCO2)c1 (stereo unspecified)	-14%	-17%	0%	-3%	13µM*	-1%
CCOC(=O)c1c(/N=C/C2=C(O)CCCC2=O)sc(C)c1C	16%	1%	3%	5%	8%	21%
COc1ccccc1C(c1nnnn1C(C)(C)C)N1CCCCCC1 (stereo unspecified)	8.3µM*	0%	1%	-1%	x	-6%
O=C(Nc1cc(C(=O)N2CCN(c3ccccc3O)CC2)ccc1Cl)c1cccs1	u	-9%	u	2%	u	x
Cc1ccc2oc(C(=O)N3CCC(C(N)=O)(N4CCCCC4)CC3)c(C)c2c1	u	-8%	12%	1%	-4%	11%
CCC(C)CCN1C(N(C)C)=NC[C@@H]1CC(C)C (stereo partly specified)	13µM*	24%	u	0%	u	x
